Experimental findings from ChEMBL document CHEMBL3433997, “St. Jude Leishmania screening dataset” (2016) are described below.

The target of the experiment is Solute carrier family 2, facilitated glucose transporter member 1 (Homo sapiens) (UniProt P11166). Briefly: ST_JUDE_LEISH: Cytotoxicity at 2uM final concentration against transgenic Leishmania Mexicana promastigotes LmGLUT1 that are glucose transport deficient and complemented with the human glucose transporter GLUT1. Activity is measured by DNA content using SYBR green in vitro. It counts as functional.
Solute carrier family 2, facilitated glucose transporter member 1 (Homo sapiens), sequence (P11166 whole entry): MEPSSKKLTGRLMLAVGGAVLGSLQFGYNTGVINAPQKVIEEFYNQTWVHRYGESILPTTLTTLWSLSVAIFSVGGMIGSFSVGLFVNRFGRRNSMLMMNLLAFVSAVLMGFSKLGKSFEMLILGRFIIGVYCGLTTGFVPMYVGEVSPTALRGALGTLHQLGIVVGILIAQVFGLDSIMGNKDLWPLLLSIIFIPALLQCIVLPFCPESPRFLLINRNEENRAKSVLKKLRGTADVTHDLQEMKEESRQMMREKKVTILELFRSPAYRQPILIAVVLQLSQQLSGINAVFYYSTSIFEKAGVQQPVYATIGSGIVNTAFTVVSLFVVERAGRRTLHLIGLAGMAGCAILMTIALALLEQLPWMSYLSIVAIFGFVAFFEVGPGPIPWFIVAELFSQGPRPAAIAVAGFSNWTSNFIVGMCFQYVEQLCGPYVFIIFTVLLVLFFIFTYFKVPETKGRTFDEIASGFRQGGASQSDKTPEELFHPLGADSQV
Broadly, the inhibition is the change of the read-out against control, counted positive when it falls. For the molecule `Cc1cc(=O)[nH]c(-n2nc(C)cc2NC(=O)C2(c3ccc(Cl)cc3)CCCC2)n1`, the inhibition is 61.6%.

Turning to `COc1ccc(CN(C)CCCc2ccc(NC(=O)c3cc4ccccc4[nH]3)cc2)cc1OC`, the inhibition is 3.27%.

On to `CC(C)COc1ccc(Cl)cc1Cc1nc(-c2nc3cccc(CN4CCN(C)CC4)c3[nH]2)cs1`, for which the inhibition was 0.6%.

Consider `Cc1cc(-c2ccc3occ(CCN)c3c2)cnc1N`, for which the inhibition was found to be 1.36%.

For the molecule `N=c1n(CCN2CCCC2)c2ccccc2n1CC(O)c1ccc(Cl)c(Cl)c1` (stereo unspecified), the inhibition turned out to be 1.98%.

Regarding `Cc1cc(N(C)C2CCN(C)C2)nc(Nc2ccc(Cl)cc2)n1` (stereo unspecified), the inhibition stood at 7.55%.

As for `O=C(NCCCCN1CCC(c2ccc3c(c2OCCOCCO)CCCC3)CC1)c1ccc(-c2ccc(C(F)(F)F)cc2)cc1`, the inhibition came to 0.77%.

Take `Fc1ccc2[nH]c(-c3ccc(-c4cccc(CN5CCC(CCN6CCCCC6)CC5)c4)cc3)nc2c1`: the inhibition came to 2.93%.

As for `Cc1ccccc1N1CCN(c2ncc(C(=O)NC3CC3)cc2Cl)CC1`, the inhibition worked out at 6.45%.

As to `CCC(CC)CN1C(=O)C(C)(c2ccccc2)N=C1N` (stereo unspecified), the inhibition was -1.13%.

As for `CN1CCCN(c2ccnc3cc4c(cc23)N(C(=O)c2ccccc2Cl)CC4)CC1`, the inhibition was -0.76%.

Take `COc1cc(Cc2cnc(N)nc2N)cc(OCCCc2cc(OCc3ccccc3)no2)c1OC`: the inhibition came out at 10%.

As to `COc1ccc(OC(C)CNC(=O)c2cc([N+](=O)[O-])ccc2-c2ccc(OC)cc2)cc1` (stereo unspecified), the inhibition came out at 0.03%.

Consider `CCOC(=O)c1c(NC(=O)c2ccccc2)sc2c(O)c(CNC3CCCCC3)ccc12`, for which the inhibition is -1.14%.

`CCCCCCn1c2c(c(=N)c3c1CCC3)CCCC2`: the inhibition amounted to 78.2%.

Turning to `CC1CCCC(Nc2noc(-c3sccc3Br)n2)C1` (stereo unspecified), the inhibition was -0.93%.
